Screening results deposited in PubChem BioAssay by National Center for Advancing Translational Sciences (NCATS).
KCNH2 3.1 block – KCNH2 3.1 (human) potassium channel inhibition; actives 0.95% (n = 340,000); activity change, % (tested at about 1.8 µM); U2OS KCNH2 3.1, thallium flux FluxOr; active compounds read low;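 active means maximum activity change below -70%; inconclusive means maximum activity change from -70% to -50%; inactive means maximum activity change above -50%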;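 further: thallium influx rate constant from kinetic fluorescence after stimulation buffer; on the % scale 0 is the no-effect control and ±100 the full control effect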
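Virally transduced U2OS (3.1 isoform, 4 h infection in dark at RT) → overnight 37 C → FluxOr + Red40 in HBSS/HEPES, 45 min → stimulation buffer, 2 min kinetic read → rate constant vs DMSO controls.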
BCR signal inh – blocks chronic active B-cell receptor signaling; actives 0.05% (n = 340,000); ABC-DLBCL IkBa-CBG/CBR reporter, luminescence ratio, 4 h; Potency, µM (series often up to 46.1 µM), for the others: at the top dose activity change, negative = inhibition, usual class: inhibitors; active means well fitted inhibition curve with a large enough effect in the signal ratio, with a control signal flat, not every such curve was filed as active; inconclusive means small, poorly fitted or top-dose-only effect, or effect the other way, or a change in a side signal; the % refers to the signal ratio;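 further: potency means the concentration at half of the fitted maximal effect; plate controls were basal doxycycline-induced cells for no effect and cells given 10 µM MG132 for full effect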
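Cell line TMD8 (human ABC DLBCL), stably expressing tet-inducible CBG68-IkBa fusion and CBR; IMDM/0.5% FBS; cpd up to 46 uM; dox induction, 4 h, 37C/5% CO2; dual luminescence; green/red ratio; MG132 control.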
hERG WT inh – blocks the wildtype human KCNH2 potassium channel; activity change, % at 1.84 µM; actives 0.37% (n = 340,000); U2OS, BacMam KCNH2, thallium flux FluxOr; active compounds read low; AID 720551;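 active means maximum activity change below -70%; inconclusive means maximum activity change between -70% and -50%; inactive means maximum activity change above -50%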; further: on the % scale 0 is the no-effect control and ±100 the full control effect
Target sequence (Q12809 whole entry, looked up): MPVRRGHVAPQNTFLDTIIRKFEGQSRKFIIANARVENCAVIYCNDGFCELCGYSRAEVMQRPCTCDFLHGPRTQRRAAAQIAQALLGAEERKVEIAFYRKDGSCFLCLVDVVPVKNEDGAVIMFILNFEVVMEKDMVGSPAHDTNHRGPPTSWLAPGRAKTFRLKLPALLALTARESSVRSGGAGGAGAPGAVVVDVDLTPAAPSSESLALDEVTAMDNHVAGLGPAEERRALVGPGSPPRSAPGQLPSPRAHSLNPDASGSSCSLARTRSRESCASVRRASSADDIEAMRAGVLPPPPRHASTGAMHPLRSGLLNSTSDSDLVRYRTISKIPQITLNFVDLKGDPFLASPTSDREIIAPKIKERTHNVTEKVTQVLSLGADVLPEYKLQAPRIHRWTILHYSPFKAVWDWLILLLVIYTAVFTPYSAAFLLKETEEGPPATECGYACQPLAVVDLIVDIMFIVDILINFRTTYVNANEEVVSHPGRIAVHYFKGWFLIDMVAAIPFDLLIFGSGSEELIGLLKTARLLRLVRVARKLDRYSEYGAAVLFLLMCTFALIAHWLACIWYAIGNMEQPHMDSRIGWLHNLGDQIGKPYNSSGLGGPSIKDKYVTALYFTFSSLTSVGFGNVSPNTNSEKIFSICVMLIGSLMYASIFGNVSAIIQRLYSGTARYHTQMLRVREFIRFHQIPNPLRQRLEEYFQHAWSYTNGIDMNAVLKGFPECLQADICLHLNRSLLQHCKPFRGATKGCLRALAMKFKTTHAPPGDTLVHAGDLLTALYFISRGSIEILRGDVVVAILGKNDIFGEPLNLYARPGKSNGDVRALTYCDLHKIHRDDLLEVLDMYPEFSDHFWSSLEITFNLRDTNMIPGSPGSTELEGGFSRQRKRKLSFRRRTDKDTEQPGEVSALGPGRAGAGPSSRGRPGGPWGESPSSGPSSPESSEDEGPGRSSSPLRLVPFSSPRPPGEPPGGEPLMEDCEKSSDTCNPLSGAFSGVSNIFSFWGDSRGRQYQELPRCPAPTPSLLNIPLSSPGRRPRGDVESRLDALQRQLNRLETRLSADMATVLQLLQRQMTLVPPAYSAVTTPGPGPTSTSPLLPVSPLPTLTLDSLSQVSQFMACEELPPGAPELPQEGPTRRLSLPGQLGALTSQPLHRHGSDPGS
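U2OS cells were transduced with wild-type KCNH2 virus (2.03 x 10^8 / mL) for 4 h at room temperature, then cultured overnight at 37 C. Thallium flux was read with FluxOr dye. Rate constants were normalized to DMSO controls.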
12-LOX inh – blocks human arachidonate 12S-lipoxygenase. Potency, µM (top dose mostly 108 µM), for inactives: at the highest dose activity change, negative = inhibition, actives largely listed as inhibitors. purified 12hLO, xylenol orange hydroperoxide absorbance. P18054. actives 1.1% (n = 580,000); active means well fitted inhibition curve with a large enough effect; inconclusive means small, poorly fitted or top-dose-only effect, or another doubt; inactive means no such curve, though single readings can be large or run the other way; further: potency means the concentration at half of the fitted maximal effect; on the % scale 0 is the no-effect control and ±100 the full control effect
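Purified human 12hLO (150 nM final) in 25 mM Hepes, 0.01% Triton X-100, pH 7.0 was preincubated 15 min at room temperature with compound. Then 40 uM arachidonic acid was added, 30 min. Hydroperoxide was read by Fe-XO absorbance ratio 573/405 nm.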
LDHA block – inhibitors of human lactate dehydrogenase A; purified LDHA, NADH/diaphorase-resazurin fluorescence; active compounds read low; activity change, % (values are at about 110 or 230 µM); actives 0.15% (n = 480,000); in the data active means activity change below about -30%; inconclusive means mostly about -25% to -30%;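 further: plate controls were DMSO wells for no effect and wells without enzyme for full effect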
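Human LDH5 (2 nM) was incubated with 0.06 mM NADH and 0.2 mM pyruvate for 5 min at room temperature in Tris pH 7.4. Remaining NADH was coupled through diaphorase/resazurin, and resorufin fluorescence was read at 0 and 20 min.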
ClpP mod – qHTS Assay for Activators of ClpP | ATP-dependent Clp protease proteolytic subunit (Bacillus subtilis (strain 168)), P80244 | purified B. subtilis ClpP, FRET peptide cleavage, 20 min | Potency, µM (highest dose often 57.5 µM), without a hit: at the top dose activity change, negative = active | actives 1.9% (n = 340,000) | AID 651965, 2013; active means well fitted falling curve with a large enough effect; inconclusive means small, poorly fitted or top-dose-only effect; inactive means no such curve, though single readings can be large or run the other way; further: potency means the concentration at half of the fitted maximal effect; the source files actives as falling curves though it sought activators and does not explain the sign; nearly all actives have a fitted effect of over 65% in size
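Buffer: 100 mM Tris/HCl pH8, 100 mM KCl, 0.05% low protease BSA, 2.5% glycerol, 0.01% Tween-20. ClpP 10 microg/mL final; 20 min RT; delta FRET normalized to ADEP and DMSO controls.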
Active calls of the source: *; i = inactive; u = inconclusive; x = no result given; ! = a repeat was not active; [ ] = remark or other dose. A selection: hits, their analogues and other compounds. The true share with any hit is near 3%.

SMILES	KCNH2 3.1 block	BCR signal inh	hERG WT inh	12-LOX inh	LDHA block	ClpP mod
Cc1[nH]n(-c2ncc(-c3ccccc3)s2)c(=O)c1C(c1ccc(Br)cc1)C(C#N)C#N (stereo not given)	13.0	6.2%	47.2	25.1µM*	-5.7	21.9%
CC(NC(=O)Cn1nc(-c2ccc(F)cc2)oc1=O)c1ccc(Br)cc1 (stereo not given)	x	x	x	u	1.0	x
C/C(=N/Nc1ccc([N+](=O)[O-])cc1)c1ccncc1	x	x	x	35.5µM*	4.2	x
CCOc1ccccc1N1CCN(Cc2ccco2)CC1	14.7	u	-2.1	u	-6.6	-0.4%
Nc1[nH]ncc1-c1ccc(Cl)cc1	11.9	u	-4.5	14.3%	-3.4	1.5%
CC(=O)Oc1ccc2c(c1)Oc1cc(OC(C)=O)ccc1C21OC(=O)c2ccccc21	-145.7*	-18.4%	-122.1*	x	-2.8	-0.5%
CC(NC(=S)NNC=O)c1ccccc1 (stereo not given)	x	x	x	4.7%	0.9	x
COCC(=O)N[C@@H]1C[C@H](Cn2cc(CN3CCS(=O)(=O)CC3)nn2)[C@@H](O)[C@H]1O	x	x	x	67.7%	x	x
CC(OC(=O)c1nc(-c2ccccc2)n(-c2ccccc2)n1)C(=O)Nc1cc(Cl)cc(Cl)c1 (stereo not given)	-43.9	16.3%	-141.9*	5.9%	-8.8	-0.9%
COc1ccc(CN2C[C@@H]3C(=O)N(CCc4ccccc4)C(=O)[C@@H]3C2)c(OC)c1	x	x	x	1.7%	x	x
CCOc1ccc2nc(Cl)c(C3CC(c4ccc(OC)cc4)=NN3S(C)(=O)=O)cc2c1 (stereo not given)	x	x	x	-24.6%	0.9	-7.3%
CC1CCc2c(sc(NC(=O)c3ccco3)c2C(=O)O)C1 (stereo not given)	8.2	u	21.8	-15.8%	-40.6*	x
CCC(C)c1ccc(C(C)NC(=S)NCc2ccc(F)cc2)cc1 (stereo not given)	0.8	u	-1.3	39.8µM*	-3.3	-4.2%
CCN(CC)c1ccc(Nc2cc3n(c(=O)n2)CCc2cc(OC)c(OC)cc2-3)cc1	9.8	11.2µM*	0.4	u	-1.7	x
COC(=O)c1cc(=O)nc2sc(-c3ccccc3)nn12	-8.4	2.2%	5.4	1.2%	-3.5	28.2µM*
COc1cccc(C2CC(=O)N3CN(c4ccccc4F)CSC3=C2C#N)c1 (stereo not given)	-0.7	-14.9%	-4.9	8.91µM*	3.6	1.2%
Cc1oc(-c2ccccc2)nc1C(=O)Nc1ccc(F)cc1	x	x	x	u	28.2	x
CN(C)C(=O)c1cnc(Cc2c[nH]c3ccccc23)c(I)c1	x	x	x	14.1µM*	x	x
Cc1cccc(NCc2cc(C(C)(C)C)c(O)c(C(C)(C)C)c2)c1	x	x	x	10µM*	55.3	x
CC1(C)CC(=O)C2=C(C1)OC(N)=C(C#N)C2c1ccc(-c2ccc(Br)cc2)o1 (stereo not given)	x	x	x	20µM*	0.4	x
CCOC(=O)N1CCC(NC(=O)c2ccc3c(c2)N(C)CCS3)CC1	1.9	1.7%	49.8	u	3.8	28.2µM*
Cc1ccc(-n2nnnc2SCC(=O)N(Cc2ccco2)C2=CCCCC2)cc1C	x	x	x	u	9.8	x
CCOC(=O)c1c(C)c2ccccc2n2cc(CN3CCOCC3)c(C#N)c12	x	x	x	u	12.9	x
Cc1cnn(CCC(=O)NNC(=S)NCC(C)C)c1	8.1	18.4µM*	1.6	-1.0%	-1.2	0.9%
O=C(O)c1ccccc1NS(=O)(=O)c1cccc(-n2sc3ccccc3c2=O)c1	17.8	u	11.6	0.224µM*	-70.7*	x
SMILES	KCNH2 3.1 block	BCR signal inh	hERG WT inh	12-LOX inh	LDHA block	ClpP mod
CCCc1ccc(C(C)NC(=S)NC2CCCCC2)cc1 (stereo not given)	18.3	-3.5%	4.0	35.5µM*	0.6	-0.2%
O=C(c1c[nH]c2ccc(S(=O)(=O)N3CCOCC3)cc2c1=O)N1CCCC1	-11.2	-1.3%	26.5	0.0%	-8.9	7.94µM*
Nc1nc2c(s1)C(c1cccc(Cl)c1Cl)CC(=O)N2 (stereo not given)	x	x	x	20µM*	76.1	x
O=C1NN(c2cccc(Br)c2)C(=O)/C1=C\c1ccccc1	-6.0	0.1%	-9.7	5.62µM*	4.5	x
CC(=O)NC1C(=O)N(CCN2CCOCC2)c2ccc(F)cc21 (stereo not given)	-0.3	-0.8%	1.5	39.8µM*	2.4	-3.3%
CCOC(=O)c1nc(N(CC)Cc2ccccc2)c2ccccc2n1	x	x	x	-10.9%	-2.5	x
CN(C(=S)NC(=O)c1ccc(Cl)cc1)C1CCCCC1	-15.0	u	-73.7*	464.5%	-9.7	-1.1%
Cc1ccsc1/C=C/C(=O)c1ccc(C2CCCCC2)cc1	x	x	x	3.1%	-1.1	x
Cn1ncc(SCc2ccccc2)c(Cl)c1=O	-3.6	-2.2%	9.8	u	-6.5	x
CNc1oc(-c2ccc(OCc3ccccc3)cc2)nc1C#N	6.5	u	6.7	-23.0%	-2.7	35.5µM*
O=C1c2ccccc2C(=O)c2c1ccc(O)c2O	2.3	x	10.3	2.28µM*!	5.0	2.5%
CC(C)(C)c1ccc(OCCCN2CCCC2)cc1	-86.4*	1.5%	40.0	u	-19.8	-4.2%
N#C/C(=C/c1ccc(-c2ccccc2)o1)c1nc(-c2cccs2)cs1	-75.9*	5.5%	-19.9	-11.4%	-0.1	0.9%
CC(=O)NCCC(=O)N1Cc2ccccc2CC2(CCCN2CC2CCCCC2)C1 (stereo not given)	x	x	x	1.6%[6.33 µM]	x	x
CCNC(=S)N/N=C(\C)c1cc2ccccc2o1	0.1	-10.6%	-14.9	u	-4.7	-2.4%
Cn1c(SCC(=O)N2CCN(c3ccccc3)CC2)nnc1-c1ccco1	5.2	0.0%	-77.1*	-29.5%	-4.9	0.6%
CCCCCC(=O)Nc1c(-c2ccc(OC)cc2)c(=O)c2ccccc2n1C	-6.7	4.4%	-1.5	3.4%	-4.2	25.1µM*
Cc1ccc(NC(=S)NCCSc2ccc(Cl)cc2)cc1	1.6	-8.4%	-8.2	39.8µM*	-10.6	x
Cc1cccc(C)c1OCc1n[nH]c(=S)o1	9.7	-7.4%	0.4	44.7µM*	0.2	-3.9%
CN1CCN(CC(=O)Nc2cc(N(C)C)nc3ccccc23)CC1	1.5	u	0.5	0.9%	-7.0	-1.4%
O=C(OCC(=O)N1CCOCC1)c1cc2ccccc2oc1=O	9.8	-0.5%	5.0	2.7%	1.6	3.8%
CC(=O)N1CCN(C(=O)Cn2c(NCc3ccccc3)nc3ccccc32)CC1	x	x	x	29.8%	0.6	x
Cc1ccc2c(Cl)cc(Cl)c(OCC(=O)NCC(F)(F)F)c2n1	x	x	x	u	11.0	x
COc1ccc(C2=Nc3ccccc3NC(=O)C2N(CCc2cc(OC)cc(OC)c2)C(C)=O)cc1 (stereo not given)	x	x	x	u	1.8	-2.3%
